Molecules are shown by their SMILES. Structures can show the parent of a compound that is named as a salt. ± gives the standard deviation of the averaged measurements.

We go through 35 compounds from the supplement of paper PMC4840960.

The test system of the assay is E18 rat cortical neuron-glia co-culture. The assay is described as follows: fiber score / MBP score (myelination specific beyond OL differentiation) (ratio); higher = more myelination-specific MBP alignment. To be noted: 1 µM; treatment time: 8 days (DIV5-DIV13). A digest of the protocol:
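The measure is the ratio of fiber score to MBP score, where fiber score is continuous MBP fiber length per Olig2+ nucleus and MBP score is thresholded MBP area × intensity per Olig2+ nucleus. Primary E18 rat cortical co-cultures received library compounds at 1 or 5 µM in myelination medium from DIV5 to DIV13, then were fixed in 4 % paraformaldehyde and stained for MBP, Olig2 and DAPI before analysis of four 10X fields per well in duplicate wells.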
For the compound `CN1CCCCC1CCN1c2ccccc2Sc2ccc([S+](C)[O-])cc21` (stereo not given) [Mesoridazine], the “fiber score / MBP score” value came to 0.531.

As for `NC12CC3CC(CC(C3)C1)C2` [Amantadine], the “fiber score / MBP score” value was determined as 0.736.

Consider `CN1CCN(c2c(F)cc3c(=O)c(C(=O)O)cn4c3c2SCC4)CC1` [Rufloxacin], for which the “fiber score / MBP score” value turned out to be 1.05.

Take `COc1cc(N)c(Cl)cc1C(=O)NC1CCN(CCCOc2ccc(F)cc2)CC1OC` (stereo not given) [Cisapride]: the “fiber score / MBP score” value turned out to be 0.935.

Consider `COc1ccc(C2CNC(=O)C2)cc1OC1CCCC1` (stereo not given) [Rolipram], for which the “fiber score / MBP score” value was 0.626.

`CCCCN1CCCCC1C(=O)Nc1c(C)cccc1C` (stereo not given) [Bupivacaine]: the “fiber score / MBP score” value was determined as 0.752.

Take `O=C(CCCN1CC=C(n2c(=O)[nH]c3ccccc32)CC1)c1ccc(F)cc1` [Droperidol]: the “fiber score / MBP score” value was 0.863.

Take `CCCC(CCC)C(=O)O` [Valproic Acid]: the “fiber score / MBP score” value came to 0.837.

Consider `COc1cc(C[C@@H](CO)[C@H](CO)Cc2ccc(O)c(OC)c2)ccc1O` [Secoisolariciresinol], for which the “fiber score / MBP score” value was 0.879.

As for `C[C@H]1O[C@@H](O[C@H]2[C@@H](O)C[C@H](O[C@H]3[C@@H](O)C[C@H](O[C@H]4CC[C@@]5(C)[C@H](CC[C@@H]6[C@@H]5C[C@@H](O)[C@]5(C)[C@@H](C7=CC(=O)OC7)CC[C@]65O)C4)O[C@@H]3C)O[C@@H]2C)C[C@H](O)[C@@H]1O` [Digoxin], the “fiber score / MBP score” value was found to be 1.37.

With `O=C1CC[C@@H](C(=O)N2CSC[C@H]2C(=O)O)N1` [Pidotimod], the “fiber score / MBP score” value is 0.869.

Regarding `CN(CCO)CC(O)Cn1cnc2c1c(=O)n(C)c(=O)n2C` (stereo not given) [Jupal], the “fiber score / MBP score” value was 0.827.

`CN/C(=N\CCSCc1nc[nH]c1C)NC#N` [Cimetidine]: the “fiber score / MBP score” value came out at 0.731.

Consider `COc1cc(C(=O)NC2CCCNC2)cc(OC)c1OC` (stereo not given) [Troxipide], for which the “fiber score / MBP score” value was 0.692.

On to `CCc1cc(C(N)=S)ccn1` [Ethionamide], for which the “fiber score / MBP score” value stood at 0.983.

Take `COc1ccccc1N1CCN(CCCNc2cc(=O)n(C)c(=O)n2C)CC1` [Urapidil]: the “fiber score / MBP score” value turned out to be 0.767.

Take `COc1ccc(Cl)cc1C(=O)NCCc1ccc(S(=O)(=O)NC(=O)NC2CCCCC2)cc1` [Glyburide]: the “fiber score / MBP score” value stood at 1.07.

For the compound `O=C1CCC(N2C(=O)c3ccccc3C2=O)C(=O)N1` (stereo not given) [Thalidomide], the “fiber score / MBP score” value is 1.07.

`COc1ccccc1OCC(O)CN1CCN(CC(=O)Nc2c(C)cccc2C)CC1` (stereo not given) [Ranolazine]: the “fiber score / MBP score” value was 0.877.

With `CC(=O)O[C@@]12CO[C@@H]1C[C@H](O)[C@@]1(C)C(=O)[C@H](O)C3=C(C)[C@@H](OC(=O)[C@H](O)[C@@H](NC(=O)OC(C)(C)C)c4ccccc4)C[C@@](O)([C@@H](OC(=O)c4ccccc4)[C@H]21)C3(C)C` [Docetaxel], the “fiber score / MBP score” value came to 1.59.

`CCCCC(=O)N(Cc1ccc(-c2ccccc2-c2nnn[nH]2)cc1)[C@H](C(=O)O)C(C)C` [Valsartan]: the “fiber score / MBP score” value came out at 0.885.

Regarding `CN(C)CCc1c[nH]c2ccc(C[C@H]3COC(=O)N3)cc12` [Zolmitriptan], the “fiber score / MBP score” value stood at 0.791.

`CC(=O)CCCCn1c(=O)c2c(ncn2C)n(C)c1=O` [Pentoxifylline]: the “fiber score / MBP score” value came to 0.817 ± 0.062.

On to `NS(=O)(=O)c1cc2c(cc1C(F)(F)F)NC(Cc1ccccc1)NS2(=O)=O` (stereo not given) [Bendroflumethiazide], for which the “fiber score / MBP score” value came out at 0.474.

As to `CN(CCOc1ccc(NS(C)(=O)=O)cc1)CCc1ccc(NS(C)(=O)=O)cc1` [Dofetilide], the “fiber score / MBP score” value worked out at 1.2.

As for `COc1cc(-c2ccc(=O)[nH]n2)ccc1OC(F)F` [Zardaverine], the “fiber score / MBP score” value amounted to 0.581.

With `O=C(O)c1cc(-c2ccc(F)cc2F)ccc1O` [Diflunisal], the “fiber score / MBP score” value turned out to be 0.772.

`S=c1[nH]cnc2nc[nH]c12` [Mercaptopurine]: the “fiber score / MBP score” value was 0.858.

As to `C[C@H]1C[C@H]2[C@@H]3CCC4=CC(=O)C=C[C@]4(C)[C@@]3(Cl)[C@@H](O)C[C@]2(C)[C@@]1(O)C(=O)CO` [Beclomethasone], the “fiber score / MBP score” value was found to be 0.828 ± 0.36.

`CC1(C)S[C@@H]2[C@H](NC(=O)[C@H](N)c3ccccc3)C(=O)N2[C@H]1C(=O)O` [Ampicillin]: the “fiber score / MBP score” value was 0.301.

On to `Nc1nc(=O)[nH]cc1F` [Flucytosine], for which the “fiber score / MBP score” value was 0.88.

In the case of `CC(=O)O[C@H]1C[C@@H]2CC[C@@H]3[C@H](CC[C@@]4(C)[C@H]3C[C@H]([N+]3(C)CCCCC3)[C@@H]4OC(C)=O)[C@@]2(C)C[C@@H]1N1CCCCC1` [Vecuronium Bromide], the “fiber score / MBP score” value was determined as 0.647.

Consider `OCCOCCN1CCN(C(c2ccccc2)c2ccc(Cl)cc2)CC1` (stereo not given) [Hydroxyzine pamoate salt], for which the “fiber score / MBP score” value came out at 0.154.

On to `COc1cc(C)c(/C=C/C(C)=C/C=C/C(C)=C/C(=O)O)c(C)c1C` [Acitretin], for which the “fiber score / MBP score” value turned out to be 1.04.

Take `NS(=O)(=O)Cc1noc2ccccc12` [Zonisamide]: the “fiber score / MBP score” value turned out to be 0.789.
